According to PMC11062922 (Nature Chemical Biology, 2023):

Experiments:
Design in all cases: species or system human, MV4-11 + K-562 + COLO205 + SK-N-BE2 + OVCAR-8
Details in all cases: read-out: apparent Kd; compound concentrations:100 nM and 1000 nM (sheet 'Samples'); n = 1
ADCK1 = system: ADCK1
AKT1 = system: AKT1
ATR = system: ATR
AURKA = system: AURKA
BTK = system: BTK
CDK9 = system: CDK9
CLK1 = system: CLK1
CLK4 = system: CLK4
CSNK1A1 = system: CSNK1A1
CSNK1E = system: CSNK1E
CSNK1G1 = system: CSNK1G1
CSNK1G3 = system: CSNK1G3
DDX3X;DDX3Y = system: DDX3X;DDX3Y
EPHB3 = system: EPHB3
GRK6 = system: GRK6
HSP90B1 = system: HSP90B1
LYN = system: LYN
MAP2K1 = system: MAP2K1
MAP2K2 = system: MAP2K2
MAPK1 = system: MAPK1
MAPK3 = system: MAPK3
MCM5 = system: MCM5
MET = system: MET
OPA1 = system: OPA1
PHKG2 = system: PHKG2
PI4KA = system: PI4KA
PI4KB = system: PI4KB
PIK3CA = system: PIK3CA
PIK3CB = system: PIK3CB
PIM1 = system: PIM1
PIM3 = system: PIM3
PRKACA = system: PRKACA
PRKDC = system: PRKDC
RAB14 = system: RAB14
RAB5C = system: RAB5C
RPS6KA3 = system: RPS6KA3
RPS6KA6 = system: RPS6KA6
SKIV2L2 = system: SKIV2L2
SLC25A5 = system: SLC25A5
T10 = system: T1, T10
T1 construct: gene NAT10

TBK1 = system: TBK1
TEC = system: TEC
ULK3 = system: ULK3
VDAC3 = system: VDAC3

## Cc1cnc(Nc2ccc(F)cc2Cl)nc1-c1c[nH]c(C(=O)N[C@H](CO)c2cccc(Cl)c2)c1 [Vertex11e]
ADCK1
  potency estimated from few doses: 1210 nM
AKT1
  potency estimated from few doses: 1200 nM
ATR
  potency estimated from few doses: 890 nM
AURKA
  potency estimated from few doses: 745 nM
BTK
  potency estimated from few doses: 880 nM
CDK9
  potency estimated from few doses: 1810 nM
CLK1
  potency estimated from few doses: 1150 nM
CLK4
  potency estimated from few doses: 1250 nM
CSNK1A1
  potency estimated from few doses: 969 nM
CSNK1E
  potency estimated from few doses: 1220 nM
CSNK1G1
  potency estimated from few doses: 2060 nM
CSNK1G3
  potency estimated from few doses: 1230 nM
DDX3X;DDX3Y
  potency estimated from few doses: 1220 nM
EPHB3
  potency estimated from few doses: 2330 nM
GRK6
  potency estimated from few doses: 1290 nM
HSP90B1
  potency estimated from few doses: 1070 nM
LYN
  potency estimated from few doses: 1320 nM
MAP2K1
  potency estimated from few doses: 1350 nM
MAP2K2
  potency estimated from few doses: 1430 nM
MAPK1
  potency estimated from few doses: 44.9 nM
MAPK3
  potency estimated from few doses: 77.8 nM
MCM5
  potency estimated from few doses: 1270 nM
MET
  potency estimated from few doses: 2320 nM
OPA1
  potency estimated from few doses: 802 nM
PHKG2
  potency estimated from few doses: 2480 nM
PI4KA
  potency estimated from few doses: 1380 nM
PI4KB
  potency estimated from few doses: 59.2 nM
PIK3CA
  potency estimated from few doses: 142 nM
PIK3CB
  potency estimated from few doses: 851 nM
PIM1
  potency estimated from few doses: 939 nM
PIM3
  potency estimated from few doses: 340 nM
PRKACA
  potency estimated from few doses: 1860 nM
PRKDC
  potency estimated from few doses: 723 nM
RAB14
  potency estimated from few doses: 655 nM
RAB5C
  potency estimated from few doses: 1330 nM
RPS6KA3
  potency estimated from few doses: 1540 nM
RPS6KA6
  potency estimated from few doses: 628 nM
SKIV2L2
  potency estimated from few doses: 1590 nM
SLC25A5
  potency estimated from few doses: 1450 nM
T10
  potency estimated from few doses: 952 nM
TBK1
  potency estimated from few doses: 1290 nM
TEC
  potency estimated from few doses: 1320 nM
ULK3
  potency estimated from few doses: 1530 nM
VDAC3
  potency estimated from few doses: 1380 nM
